Bioassay records from PubChem.
DRD3 antagonist – antagonists of human D3 dopamine receptor; D3R cells, DiscoveRx beta-arrestin luminescence, antagonist mode; active compounds read low; max response, negative = inhibition, %; 360,000 compounds, 2.5% hits; AID 652054; in the data active = max response below about -50%; inconclusive = no clear call, values can overlap the other calls; note: % is set by controls: 0 for no effect and ±100 for the full control effect
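Cells expressing the human receptor were seeded at 1500 cells/well, incubated overnight at 37 degrees C in 5% CO2, then exposed to library compounds with dopamine controls for 90 minutes at 37 degrees C before luminescent detection.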
TDP1 cell CPT – DT40-hTDP1 cell growth loss with CPT | chicken DT40 Tdp1-/-;hTDP1 cells + 20 nM CPT, ATP luminescence, 48 h | 420,000 compounds, 12% hits | Potency, µM (top dose mostly 46.2 µM), inactives show top-dose activity change, negative = growth inhibition, hits mostly inhibitors; note: potency is the fitted concentration of half-maximal effect; % is set by controls: 0 for no effect and ±100 for the full control effect; nearly all actives have a fitted effect of over 55% in size
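Cell growth measured by CellTiter-Glo luminescence after a minimum 48 h, 37 C compound exposure with 20 nM CPT in Tdp1-knockout DT40 cells stably expressing hTDP1, seeded 400/well; qHTS titration format.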
ClpP mod – qHTS Assay for Activators of ClpP; purified B. subtilis ClpP, FRET peptide cleavage, 20 min; Potency, µM (doses to about 57.5 µM), without a hit: at the highest dose activity change, negative = active; ATP-dependent Clp protease proteolytic subunit (Bacillus subtilis (strain 168)), P80244; 340,000 compounds, 1.9% hits; active = well fitted falling curve with a large enough effect; inconclusive = small, poorly fitted or top-dose-only effect; inactive = no such curve, though single readings can be large or run the other way; note: potency is the fitted concentration of half-maximal effect; the source files actives as falling curves though it sought activators and does not explain the sign; nearly all actives have a fitted effect of over 65% in size
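ClpP 10 microg/mL final, pH 8 Tris/KCl buffer with BSA, glycerol, Tween-20; compound pinned in; FRET-FV substrate; RT 20 min; Ex320/Em430; ΔFRET vs ADEP 5.8 microM, DMSO, no enzyme.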
DT40 TDP1 no CPT – qHTS for Inhibitors of human tyrosyl-DNA phosphodiesterase 1 (TDP1): qHTS in cells in absence of CPT; DT40 Tdp1-/- hTDP1 cells, no CPT, ATP luminescence, 48 h; Potency, µM (doses to about 46.2 µM), without a hit: at the top dose activity change, negative = growth inhibition, most hits filed as inhibitors; 420,000 compounds, 15% hits; note: potency is the fitted concentration of half-maximal effect; % is set by controls: 0 for no effect and ±100 for the full control effect; nearly all actives have a fitted effect of over 55% in size
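Chicken DT40 Tdp1-/- cells complemented with human TDP1, screened without camptothecin (DMSO vehicle only), 400 cells/well. Compounds pin-transferred, cells incubated at 37 °C for at least 48 hr. Growth read as ATP-dependent luminescence (CellTiter-Glo, 30 min at RT).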
DRD3 agonist – activates the human D3 dopamine receptor; D3R DiscoveRx beta-arrestin cells, luminescence, 90 min; max activation, %; 410,000 compounds, 0.58% hits; AID 652048; in the data active = max activation above about 30%; note: 0% is about no effect
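Agonist mode: compounds and dopamine controls were applied to plated cells for 90 min at 37 degrees C after an overnight attachment at 1500 cells/well. Luminescent read-out followed 30 - 60 minutes at room temperature with DiscoveRx detection reagent.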
IL-1B inflam inh – inhibitors of inflammasome signaling (IL-1 beta secretion); activity change, % at 57.5 µM; AID 743279; 360,000 compounds, 4.7% hits; THP-1 LPS/ATP IL-1B secretion, AlphaLISA, 16 h; active compounds read low; in the data active = activity change below about -50%; inconclusive = mostly about -30% to -49%; note: % is set by controls: 0 for no effect and ±100 for the full control effect
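Secreted IL-1B measured by AlphaLISA bead assay after 16 h compound exposure of THP-1 cells; compounds (final up to 57.5 uM) added 1 h before LPS (250 ng/mL) and ATP (1.25 mM) stimulation; lower signal means less secretion.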
* hit, by the source's call; ? = inconclusive; . = not tested or not shown; [ ] = remark or other dose. Shown are actives, neighbours in structure and some others; about 21% of the full set was active somewhere. Unless noted, calls come from the whole dose curve; as a rule, active = well fitted inhibition curve with a large enough effect; inconclusive = small, poorly fitted or top-dose-only effect; inactive = flat fitted curve, though single readings scatter.

SMILES | DRD3 antagonist | TDP1 cell CPT | ClpP mod | DT40 TDP1 no CPT | DRD3 agonist | IL-1B inflam inh
COc1ccc(CNC(C)C23CC4CC(CC(C4)C2)C3)c(OC)c1OC (stereo not drawn) | -1 | ? | -2% | 15µM* | 1 | ?
COc1cc(C2c3c(-c4ccc(C)cc4)n[nH]c3C(=O)N2c2ccc(F)cc2)ccc1O (stereo not drawn) | . | ? | -6% | ? | 6 | .
O=C(O)c1cccc(NC(=O)c2ccc3c(c2)C(=O)N(CC2CCCO2)C3=O)c1 (stereo not drawn) | 3 | 0% | 2% | -6% | -2 | -19
CC(NC(=O)c1ccc(S(C)(=O)=O)cc1)c1cccc2ccccc12 (stereo not drawn) | -6 | 0% | 1% | -22% | -14 | -17
CS(=O)(=O)Nc1ccc([N+](=O)[O-])cc1OC1CCCCC1 | . | -1%[92.5 µM] | . | ? | . | .
CCOC(=O)[C@]12CCCC=C1N(Cc1ccc3c(c1)OCO3)C(=O)[C@H](CC(=O)NCCCCc1ccccc1)C2 | -51* | ? | -1% | 21µM* | 0 | -63*
Cc1c(C(=O)N2CCCCCC2)c(S(=O)(=O)NCc2ccccc2)c(C)n1C | . | 0% | 0% | -17% | 6 | .
COc1ccc(CNC(=O)C2CCN(c3nnc(C)c4c(C)n(-c5ccc(C)cc5)nc34)CC2)cc1 | . | ? | 4% | 16µM* | -13 | .
COc1cccc2c1C(=O)c1c(O)c3c(c(O)c1C2=O)CC(O)(C(C)=O)CC3OC1CC(O)C(O)C(C)O1 (stereo not drawn) | -11 | 1.2µM* | -9% | 0.82µM* | -8 | -103*
Cc1cc(C)c(C#N)c(N2CCCC2)n1 | 6 | 9% | 3.5µM* | -16% | 14 | 17
O=Cc1cnc2ccccc2c1-c1ccccc1 | -20 | ? | . | 23µM* | 3 | 33
COC(=O)[C@@]1(Cc2ccc(F)cc2)[C@H]2c3cc(C(=O)N4CCCC4)n(Cc4ccccc4)c3C[C@H]2CN1C(=O)c1ccccc1 | -2 | ? | -1% | 23µM* | -3 | -51*
COc1ccc(N(Cc2cc3cccc(C)c3[nH]c2=O)C(=O)C2CCCO2)cc1 (stereo not drawn) | 2 | -28% | -21% | ? | 3 | -2
N#Cc1ccc(OCC(=O)N(C2CCCCC2)C2CCS(=O)(=O)C2)cc1 (stereo not drawn) | ? | -6% | 1% | 3% | -9 | 0
CC(CCc1ccccc1)NC(=O)Cn1ncc2c3ccccc3n(Cc3ccc(F)cc3)c2c1=O (stereo not drawn) | . | ? | -2% | ? | 2 | .
CC(=O)c1ccc(NC(=O)Nc2ccc(S(=O)(=O)N3CCCC3)cc2)cc1 | 2 | ? | -1% | 15µM* | -12 | -108*
CCc1ccccc1N(C)C(=O)c1cn(CC(C)C)c(=O)c2cc(OC)c(OC)cc12 | . | 10µM* | -5% | 10µM* | 7 | .
CC(=O)c1cccc(NC(=O)c2ccc([N+](=O)[O-])o2)c1 | 6 | 8.2µM* | . | 15µM* | 7 | -87*
CN1C2C=CC(=O)C1C1C(=O)N(c3ccccc3)C(=O)C12 (stereo not drawn) | -29 | 18µM* | -2% | 18µM* | -3 | -118*
O=C1c2ccccc2NC2(CCCCC2)N1N=C1CCCCC1 | 7 | -30% | 18µM* | -30% | -5 | -8
Cc1ccc(CSCC(=O)N2CCN(c3ccccc3)CC2)cc1 | 0 | ? | 0% | ? | 2 | 4
CC(C)(C)C(=O)Nc1nc2nc(-c3ccccc3)cc(=O)n2[nH]1 | . | 0% | -7% | 2% | 5 | .
O=C(NCCc1nc2ccccc2n1CCOc1ccc2ccccc2c1)C1CCCCC1 | . | ? | -9% | ? | . | .
COc1ccc(/C=N/NC(=O)c2ccc(C)cc2)cc1CN1CCN(c2ccc(F)cc2)CC1 | -10 | -5% | -1% | ? | -13 | -18
O=C(NC1CCCC1)C(c1ccccn1)N(C(=O)c1csnn1)C1CC1 (stereo not drawn) | -14 | -21% | -3% | -28% | -3 | -2
SMILES | DRD3 antagonist | TDP1 cell CPT | ClpP mod | DT40 TDP1 no CPT | DRD3 agonist | IL-1B inflam inh
CC(C)c1ccc(NC(=O)CCc2ccccc2)cc1 | -11 | ? | ? | ? | -4 | ?
COc1ccc(/C=C/C(=O)c2cc(Cl)cc(Cl)c2O)c(OC)c1 | 1 | -10% | . | ? | 8 | -13
CCCCc1nc2ccccc2n2c(-c3ccc(OC)cc3)c3c(=O)n(C)c(=O)n(C)c3c12 | . | ? | ? | 18µM* | 0 | .
COc1ccc2c(c1)C(=O)N1[C@H]3c4cc(Cl)ccc4OC[C@@H]3[C@H](c3ccccc3)[C@]1(C)C(=O)N2 | -27 | ? | 18µM* | ? | -3 | ?
CC(c1ccon1)N(C)Cc1cn(Cc2ccccc2)nc1-c1ccc2c(c1)OCO2 (stereo not drawn) | 9 | 18µM* | . | ? | -9 | -29
NC(=O)SCC(=O)Nc1ccc(Cl)cc1 | -53* | 21µM* | 0% | ? | -11 | -89*
N/C(Cc1cccc2ccccc12)=N\O | 19 | 8% | -1% | -14% | 30* | 11
COc1cccc(NC(=O)N(C2CCCCC2)C(C)c2cccs2)c1 (stereo not drawn) | -6 | 10µM* | 4% | 13µM* | 7 | 2
CCN(C(=O)COc1ccc(N(C)S(=O)(=O)c2ccc(NC(C)=O)cc2)cc1)C1CCCCC1 | 21 | ? | 0% | ? | -3 | -19
COc1ccc(NC(=O)c2cc3ccc(O)cc3o/c2=N\O)cc1 | -11 | 4.1µM* | . | ? | -1 | ?
CC(C)CNC(=S)N1CCC(C(=O)c2ccc(Cl)cc2)CC1 | -23 | 10µM* | 2% | ? | 2 | -21
CCOc1ccc(NC(=O)c2cc(-c3ccc(C)c(F)c3)on2)c([N+](=O)[O-])c1 | . | -1% | 1% | -12% | 8 | .
O=C(CSc1ccccc1F)NCC(c1cccs1)N1CCOCC1 (stereo not drawn) | 7 | ? | -1% | ? | 0 | 32
Nc1ccc(S(=O)(=O)N2CCOCC2)cc1 | . | 5% | 1% | 1% | . | .
Cc1nn(CC(=O)NCCCN2CCC(N3CCCCC3)CC2)c(=O)c2cc(-c3ccccc3)nn12 | -18 | 7.3µM* | 1% | 4.1µM* | -10 | -20
O=C(CN1CCN(S(=O)(=O)c2ccccc2)CC1)Nc1cccc(C(F)(F)F)c1 | -18 | 16µM* | 0% | ? | 5 | -25
COc1ccc(CN2CCN(C(=O)c3ccco3)CC2)c(OC)c1OC | 9 | -3% | 2% | -2% | 43* | 0
CCc1n[nH]c(=S)n1/N=C/c1ccccc1OCc1ccc(Cl)cc1 | -10 | -7% | . | -6% | 11 | 42
COc1ccccc1C=NNC(=O)c1ccccc1OCCOc1ccccc1 | 23 | ? | 1% | ? | 4 | ?
COc1ccc(/C(C)=N/N2C(=O)c3ccccc3NC2c2ccc(O)c(OC)c2)cc1 (stereo not drawn) | 22 | -18% | -6% | -8% | 3 | -11
